In PMC7862700, “An all-to-all approach to the identification of sequence-specific readers for epigenetic DNA modifications on cytosine”:

Key:
Test in all cases: DAPPL (digital affinity profiling via proximity ligation, sequencing); 10 mM Tris-HCl pH 7.5, 50 mM NaCl, 1 mM DTT, 4% glycerol, room temperature, 30 min; GST-TFs on glutathione beads, 16-mer random dsDNA library, 0.1% formaldehyde crosslink after washing; high values mean tight binding
FEV = target: T1, FEV (Homo sapiens, UniProt Q99581 1-238); details: protein: recombinant; tags: N-terminal GST; dsDNA, one strand shown
T1 sequence: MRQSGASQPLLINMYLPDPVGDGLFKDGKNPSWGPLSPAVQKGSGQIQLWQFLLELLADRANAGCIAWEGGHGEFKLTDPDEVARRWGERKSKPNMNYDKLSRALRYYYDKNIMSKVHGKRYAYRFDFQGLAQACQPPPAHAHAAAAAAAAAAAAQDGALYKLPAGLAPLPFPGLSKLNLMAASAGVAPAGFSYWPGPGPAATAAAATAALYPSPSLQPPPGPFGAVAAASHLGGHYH
Procedure, shortened: (§1)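 After expression in yeast as GST fusions, human transcription factors were bound to glutathione beads, DNA-barcoded and mixed with a tag-only sample. The pools were incubated with 200 nmole of a 16-mer random double-stranded DNA library in Tris/NaCl/DTT/glycerol buffer (30 min, room temperature), washed and crosslinked with 0.1% formaldehyde. Proximity ligation with BsaI/T4 ligase ran for 1 h at 37 °C, before PCR amplification and sequencing on an Illumina NextSeq500. Binding signal is a hexamer's read frequency for a factor divided by its frequency for the tag-only sample.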

ETV5 = ETV5 (Homo sapiens, UniProt P41161 1-510); details: protein: recombinant; tags: N-terminal GST; dsDNA, one strand shown
Procedure, shortened: as §1

HSF1 = HSF1 (Homo sapiens, UniProt Q00613 1-529); details: protein: recombinant; tags: N-terminal GST; chain copies: 3; dsDNA, one strand shown
Procedure, shortened: as §1

SPIC = target: T2, SPIC (Homo sapiens, UniProt Q8N5J4 1-248); details: protein: recombinant; tags: N-terminal GST; dsDNA, one strand shown
T2 sequence: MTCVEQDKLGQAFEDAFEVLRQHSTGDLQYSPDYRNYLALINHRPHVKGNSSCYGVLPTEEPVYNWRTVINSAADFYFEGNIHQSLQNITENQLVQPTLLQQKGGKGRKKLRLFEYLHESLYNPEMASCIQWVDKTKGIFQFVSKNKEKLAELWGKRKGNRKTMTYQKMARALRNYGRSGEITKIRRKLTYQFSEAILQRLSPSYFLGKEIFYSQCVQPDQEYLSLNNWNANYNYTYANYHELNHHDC
Procedure, shortened: as §1

ELF4 = ELF4 (Homo sapiens, UniProt Q99607 1-663); details: protein: recombinant; tags: N-terminal GST; dsDNA, one strand shown
Procedure, shortened: as §1

ELK4 = target: T3, ELK4 (Homo sapiens, UniProt P28324-2 1-405); details: protein: recombinant; tags: N-terminal GST; dsDNA, one strand shown
T3 sequence: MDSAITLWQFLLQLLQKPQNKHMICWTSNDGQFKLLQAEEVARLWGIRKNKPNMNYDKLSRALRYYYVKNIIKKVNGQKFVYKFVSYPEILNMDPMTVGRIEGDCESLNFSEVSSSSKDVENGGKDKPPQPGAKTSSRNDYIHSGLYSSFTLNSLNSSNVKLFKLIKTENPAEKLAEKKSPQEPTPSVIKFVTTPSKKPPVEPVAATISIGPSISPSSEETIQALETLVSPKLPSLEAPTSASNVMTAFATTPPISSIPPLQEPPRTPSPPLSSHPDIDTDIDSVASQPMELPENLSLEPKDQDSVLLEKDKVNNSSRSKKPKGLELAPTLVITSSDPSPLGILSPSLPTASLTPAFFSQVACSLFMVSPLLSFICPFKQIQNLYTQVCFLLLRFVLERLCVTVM
Procedure, shortened: as §1

ETV2 = target: T4, ETV2 (Homo sapiens, UniProt O00321 1-342); details: protein: recombinant; tags: N-terminal GST; dsDNA, one strand shown
T4 sequence: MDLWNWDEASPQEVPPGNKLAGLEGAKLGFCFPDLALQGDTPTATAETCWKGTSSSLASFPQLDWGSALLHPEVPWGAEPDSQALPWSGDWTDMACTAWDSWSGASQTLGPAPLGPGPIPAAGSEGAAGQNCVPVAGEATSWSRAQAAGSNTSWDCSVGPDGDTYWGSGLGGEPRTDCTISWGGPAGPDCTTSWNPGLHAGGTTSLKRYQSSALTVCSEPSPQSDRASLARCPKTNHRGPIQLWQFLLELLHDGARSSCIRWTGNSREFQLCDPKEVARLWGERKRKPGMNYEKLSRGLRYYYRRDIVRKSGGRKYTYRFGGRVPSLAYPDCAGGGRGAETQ
Procedure, shortened: as §1

ELF3 = target: T5, ELF3 (Homo sapiens, UniProt P78545 1-371); details: protein: recombinant; tags: N-terminal GST; dsDNA, one strand shown
T5 sequence: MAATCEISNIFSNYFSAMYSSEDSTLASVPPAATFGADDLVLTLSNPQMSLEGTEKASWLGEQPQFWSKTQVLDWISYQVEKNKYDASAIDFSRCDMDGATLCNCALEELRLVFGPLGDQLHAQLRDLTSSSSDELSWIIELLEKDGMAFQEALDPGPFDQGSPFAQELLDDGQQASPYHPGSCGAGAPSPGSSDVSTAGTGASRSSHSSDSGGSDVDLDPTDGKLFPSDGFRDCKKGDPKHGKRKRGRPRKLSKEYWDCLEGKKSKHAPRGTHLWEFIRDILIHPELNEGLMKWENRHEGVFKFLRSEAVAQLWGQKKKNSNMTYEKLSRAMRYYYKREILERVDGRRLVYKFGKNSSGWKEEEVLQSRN
Procedure, shortened: as §1

ETV1 = ETV1 (Homo sapiens, UniProt P50549 1-477); details: protein: recombinant; tags: N-terminal GST; dsDNA, one strand shown
Procedure, shortened: as §1

Chain of ETV1 (P50549 whole entry): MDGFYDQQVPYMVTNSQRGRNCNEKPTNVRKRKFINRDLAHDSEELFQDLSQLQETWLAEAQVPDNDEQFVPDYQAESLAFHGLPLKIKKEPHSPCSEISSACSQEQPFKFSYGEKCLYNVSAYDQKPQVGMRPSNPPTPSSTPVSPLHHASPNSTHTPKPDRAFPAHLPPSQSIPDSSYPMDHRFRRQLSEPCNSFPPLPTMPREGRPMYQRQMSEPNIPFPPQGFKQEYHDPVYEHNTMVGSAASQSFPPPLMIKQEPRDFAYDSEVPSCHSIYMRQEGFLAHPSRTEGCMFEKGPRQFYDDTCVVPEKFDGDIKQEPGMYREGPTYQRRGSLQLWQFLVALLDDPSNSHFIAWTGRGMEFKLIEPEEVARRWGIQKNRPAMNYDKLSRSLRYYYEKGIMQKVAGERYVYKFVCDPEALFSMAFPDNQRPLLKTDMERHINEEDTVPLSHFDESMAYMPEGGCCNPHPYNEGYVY
Chain of HSF1 (Q00613 whole entry): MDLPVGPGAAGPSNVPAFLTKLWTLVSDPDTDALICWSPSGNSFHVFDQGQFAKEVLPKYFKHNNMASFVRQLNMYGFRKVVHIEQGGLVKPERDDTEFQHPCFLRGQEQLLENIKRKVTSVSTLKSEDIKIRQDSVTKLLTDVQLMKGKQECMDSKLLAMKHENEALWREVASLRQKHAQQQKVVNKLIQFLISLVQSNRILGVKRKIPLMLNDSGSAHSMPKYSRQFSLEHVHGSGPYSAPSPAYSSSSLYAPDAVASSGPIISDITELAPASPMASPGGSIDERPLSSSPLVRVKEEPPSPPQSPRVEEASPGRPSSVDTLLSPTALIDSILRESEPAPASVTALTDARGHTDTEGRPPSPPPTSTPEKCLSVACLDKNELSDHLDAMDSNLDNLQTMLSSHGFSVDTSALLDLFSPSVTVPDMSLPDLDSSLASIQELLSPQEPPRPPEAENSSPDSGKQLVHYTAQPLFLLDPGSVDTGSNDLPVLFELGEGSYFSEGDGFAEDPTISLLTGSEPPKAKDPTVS
Chain of ELF4 (Q99607 whole entry): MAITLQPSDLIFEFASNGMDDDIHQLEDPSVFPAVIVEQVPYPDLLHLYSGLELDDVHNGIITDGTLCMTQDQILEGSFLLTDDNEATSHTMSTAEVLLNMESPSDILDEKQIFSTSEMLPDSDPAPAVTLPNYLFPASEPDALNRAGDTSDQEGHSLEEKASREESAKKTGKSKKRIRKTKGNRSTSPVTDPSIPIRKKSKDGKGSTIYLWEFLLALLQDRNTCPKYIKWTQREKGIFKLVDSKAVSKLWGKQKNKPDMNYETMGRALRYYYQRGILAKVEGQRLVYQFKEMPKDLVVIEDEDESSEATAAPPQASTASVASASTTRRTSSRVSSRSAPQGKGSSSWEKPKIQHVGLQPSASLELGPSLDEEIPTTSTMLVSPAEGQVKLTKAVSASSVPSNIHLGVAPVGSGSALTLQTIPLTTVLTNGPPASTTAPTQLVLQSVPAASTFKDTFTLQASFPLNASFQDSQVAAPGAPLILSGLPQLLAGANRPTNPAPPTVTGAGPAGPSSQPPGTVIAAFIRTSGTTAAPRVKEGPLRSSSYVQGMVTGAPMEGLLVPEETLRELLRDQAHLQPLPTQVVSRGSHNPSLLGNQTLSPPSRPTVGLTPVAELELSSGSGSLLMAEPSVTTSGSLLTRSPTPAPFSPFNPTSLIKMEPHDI
Chain of ETV5 (P41161 whole entry): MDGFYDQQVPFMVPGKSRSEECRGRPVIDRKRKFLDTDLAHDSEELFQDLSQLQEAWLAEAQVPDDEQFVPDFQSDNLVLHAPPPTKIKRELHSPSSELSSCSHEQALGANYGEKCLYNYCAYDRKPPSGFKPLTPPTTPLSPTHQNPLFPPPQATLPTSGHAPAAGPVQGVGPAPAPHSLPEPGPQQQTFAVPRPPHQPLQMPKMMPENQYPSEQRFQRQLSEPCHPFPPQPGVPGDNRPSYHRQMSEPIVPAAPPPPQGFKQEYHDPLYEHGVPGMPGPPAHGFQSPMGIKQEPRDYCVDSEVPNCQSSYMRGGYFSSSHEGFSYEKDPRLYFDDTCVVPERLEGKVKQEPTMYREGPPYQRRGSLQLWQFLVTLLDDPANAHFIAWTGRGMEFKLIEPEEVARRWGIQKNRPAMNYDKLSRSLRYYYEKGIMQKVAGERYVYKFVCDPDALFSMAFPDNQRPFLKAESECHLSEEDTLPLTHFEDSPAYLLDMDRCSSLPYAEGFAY

Row | Sequence | binding signal (FEV) | binding signal (ETV5) | binding signal (HSF1) | binding signal (SPIC) | binding signal (ELF4) | binding signal (ELK4) | binding signal (ETV2) | binding signal (ELF3) | binding signal (ETV1)
1 | GATGGT | 1.07 fold enrichment (6-mer frequency, TF over GST control) | 1.16 fold enrichment (6-mer frequency, TF over GST control) | 1.02 fold enrichment (6-mer frequency, TF over GST control) | 1.19 fold enrichment (6-mer frequency, TF over GST control) | 1.11 fold enrichment (6-mer frequency, TF over GST control) | 1.18 fold enrichment (6-mer frequency, TF over GST control) | 1.37 fold enrichment (6-mer frequency, TF over GST control) | 1.19 fold enrichment (6-mer frequency, TF over GST control) | 1.22 fold enrichment (6-mer frequency, TF over GST control)
2 | ACTGCC | 1.39 fold enrichment (6-mer frequency, TF over GST control) | 1.38 fold enrichment (6-mer frequency, TF over GST control) | 1.06 fold enrichment (6-mer frequency, TF over GST control) | 1.61 fold enrichment (6-mer frequency, TF over GST control) | 1.39 fold enrichment (6-mer frequency, TF over GST control) | 1.31 fold enrichment (6-mer frequency, TF over GST control) | 1.16 fold enrichment (6-mer frequency, TF over GST control) | 1.24 fold enrichment (6-mer frequency, TF over GST control) | 1.3 fold enrichment (6-mer frequency, TF over GST control)
3 | TGCTAC | 1.36 fold enrichment (6-mer frequency, TF over GST control) | 1.25 fold enrichment (6-mer frequency, TF over GST control) | 1.03 fold enrichment (6-mer frequency, TF over GST control) | 1.41 fold enrichment (6-mer frequency, TF over GST control) | 1.23 fold enrichment (6-mer frequency, TF over GST control) | 1.4 fold enrichment (6-mer frequency, TF over GST control) | 1.24 fold enrichment (6-mer frequency, TF over GST control) | 1.25 fold enrichment (6-mer frequency, TF over GST control) | 1.42 fold enrichment (6-mer frequency, TF over GST control)
4 | CGATAC | 1.14 fold enrichment (6-mer frequency, TF over GST control) | 1.13 fold enrichment (6-mer frequency, TF over GST control) | 1.01 fold enrichment (6-mer frequency, TF over GST control) | 1.34 fold enrichment (6-mer frequency, TF over GST control) | 1.25 fold enrichment (6-mer frequency, TF over GST control) | 1.15 fold enrichment (6-mer frequency, TF over GST control) | 1.18 fold enrichment (6-mer frequency, TF over GST control) | 1.14 fold enrichment (6-mer frequency, TF over GST control) | 1.13 fold enrichment (6-mer frequency, TF over GST control)
5 | GTCTCT | 1.15 fold enrichment (6-mer frequency, TF over GST control) | 1.14 fold enrichment (6-mer frequency, TF over GST control) | 1.12 fold enrichment (6-mer frequency, TF over GST control) | 1.33 fold enrichment (6-mer frequency, TF over GST control) | 1.33 fold enrichment (6-mer frequency, TF over GST control) | 1.18 fold enrichment (6-mer frequency, TF over GST control) | 1.24 fold enrichment (6-mer frequency, TF over GST control) | 1.11 fold enrichment (6-mer frequency, TF over GST control) | 1.27 fold enrichment (6-mer frequency, TF over GST control)
6 | CTGCCC | 1.37 fold enrichment (6-mer frequency, TF over GST control) | 1.25 fold enrichment (6-mer frequency, TF over GST control) | 1.05 fold enrichment (6-mer frequency, TF over GST control) | 1.42 fold enrichment (6-mer frequency, TF over GST control) | 1.29 fold enrichment (6-mer frequency, TF over GST control) | 1.42 fold enrichment (6-mer frequency, TF over GST control) | 1.38 fold enrichment (6-mer frequency, TF over GST control) | 1.09 fold enrichment (6-mer frequency, TF over GST control) | 1.2 fold enrichment (6-mer frequency, TF over GST control)
7 | TGCCCC | 1.36 fold enrichment (6-mer frequency, TF over GST control) | 1.24 fold enrichment (6-mer frequency, TF over GST control) | 1.01 fold enrichment (6-mer frequency, TF over GST control) | 1.41 fold enrichment (6-mer frequency, TF over GST control) | 1.26 fold enrichment (6-mer frequency, TF over GST control) | 1.51 fold enrichment (6-mer frequency, TF over GST control) | 1.21 fold enrichment (6-mer frequency, TF over GST control) | 1.11 fold enrichment (6-mer frequency, TF over GST control) | 1.19 fold enrichment (6-mer frequency, TF over GST control)
8 | ATGTCC | 1.84 fold enrichment (6-mer frequency, TF over GST control) | 1.62 fold enrichment (6-mer frequency, TF over GST control) | 1.03 fold enrichment (6-mer frequency, TF over GST control) | 1.54 fold enrichment (6-mer frequency, TF over GST control) | 1.51 fold enrichment (6-mer frequency, TF over GST control) | 1.57 fold enrichment (6-mer frequency, TF over GST control) | 1.77 fold enrichment (6-mer frequency, TF over GST control) | 1.85 fold enrichment (6-mer frequency, TF over GST control) | 1.66 fold enrichment (6-mer frequency, TF over GST control)
